Source: PubChem BioAssay (NCI)
This is part of a sample that, as a whole, favours compounds with a hit. Of some 79,000 tested, about 15% had one in any assay. Values without a mark were called inactive. Activity calls are given as the source filed them. Rule as the data show it: active = growth inhibition above about 70%; inactive = the rest.

Experiments:
[1] = NCI Yeast Anticancer Drug Screen. Data for the rad50 strain (AID 155);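 also: 0% = growth of vehicle-only cultures of the same strain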; conditions: S. cerevisiae rad50 strain growth inhibition, hits give high values
Outline: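 Relative growth inhibition (compound vs vehicle) was measured in yeast with a defined repair-gene alteration.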

[2] = NCI Yeast Anticancer Drug Screen. Data for the mec2-1 strain (AID 157); conditions: S. cerevisiae mec2-1 strain, hits give high values
Outline: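 mec2-1 yeast strain, carrying an alteration in DNA damage repair or cell cycle control, was exposed to compounds; growth inhibition was measured relative to vehicle-treated controls.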

[3] = NCI Yeast Anticancer Drug Screen. Data for the sgs1 mgt1 strain (AID 161);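 also: 0% = growth of cultures given vehicle only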; conditions: S. cerevisiae sgs1 mgt1 strain, hits give high values
Outline: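 Percent growth inhibition was derived by comparing compound-exposed mutant yeast with vehicle-exposed cultures. The strain carries alterations in DNA damage repair.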

[4] = NCI Yeast Anticancer Drug Screen. Data for the cln2 rad14 strain (AID 165);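 also: 0% = growth equal to vehicle treated cultures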; conditions: S. cerevisiae cln2 rad14 strain, hits give high values
Outline: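 Yeast carrying cln2 and rad14 alterations (cell cycle control and DNA damage repair) were exposed to compounds. Growth inhibition was measured against vehicle-treated controls.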

[5] = NCI Yeast Anticancer Drug Screen. Data for the bub3 strain (AID 167); conditions: S. cerevisiae bub3 mutant strain, hits give high values
Outline: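 Screening used yeast with an engineered genetic alteration affecting cell cycle control. Compound-exposed cultures were compared with vehicle cultures, and reduced growth was taken as inhibition.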

[6] = NCI Yeast Anticancer Drug Screen. Data for the mlh1 rad18 strain (AID 175); conditions: S. cerevisiae mlh1 rad18 strain growth inhibition, hits give high values
Outline: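 Growth inhibition of the yeast strain was measured after compound exposure and expressed relative to vehicle-treated controls. The strain carries defined defects in DNA damage repair.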

[7] = at 5.0 µM (retest, dose inferred, filed as 0.5)
[8] = at 50.0 µM (retest, dose inferred, filed as 5.0)

Row | SMILES | growth inhibition [1, 7] [%] | growth inhibition [1, 8] | growth inhibition ([1]; at 50.0 µM) | growth inhibition [2, 7] [%] | growth inhibition [2, 8] | growth inhibition ([2]; at 50.0 µM) | growth inhibition [3, 7] [%] | growth inhibition [3, 8] | growth inhibition ([3]; at 50.0 µM) | growth inhibition [4, 7] | growth inhibition [4, 8] | growth inhibition ([4]; at 50.0 µM) | growth inhibition [5, 7] [%] | growth inhibition [5, 8] | growth inhibition ([5]; at 50.0 µM) | growth inhibition [6, 7] [%] | growth inhibition [6, 8] | growth inhibition ([6]; at 50.0 µM)
1 | O=C([O-])c1ccccc1[I+]c1ccc(C2CCCCC2)cc1 | 3 | 45% | 85.2% (active) | 2 | 67% | 79.6% (active) | 22 | 50% | 89.8% (active) | 3% | 47% | 73.2% (active) | 0 | 45% | 71.8% (active) | 32 | 85% (active) | 89.9% (active)
2 | COc1cc(C2OC(=O)c3ccccc3S2)ccc1O (configuration not stated) | 8 | 92% (active) | 98.7% (active) | 12 | 98% (active) | 98.6% (active) | -4 | 74% (active) | 71.6% (active) | 7% | 76% (active) | 96% (active) | 5 | 84% (active) | 95.5% (active) | 13 | 98% (active) | 99.5% (active)
3 | N#CC(c1c(Cl)cccc1N1CCCCC1)N1CCCCC1 (configuration not stated) | 31 | 75% (active) | 86.9% (active) | 34 | 78% (active) | 87.4% (active) | 41 | 85% (active) | 87.6% (active) | 30% | 61% | 80.4% (active) | 37 | 92% (active) | 91.2% (active) | 46 | 84% (active) | 87.7% (active)
4 | Cn1c(=O)c2c(nnc(-c3ccccc3)[n+]2[O-])n(C)c1=O | -3 | 46% | 99.5% (active) | -1 | 97% (active) | 99.7% (active) | 1 | 90% (active) | 99.7% (active) | 2% | 43% | 99% (active) | -3 | 60% | 99.6% (active) | -6 | 95% (active) | 99.6% (active)
5 | CC1(C)CC(=O)C2=C(C1)OC1=C(CC(C)(C)CC1=O)C2c1ccccc1[N+](=O)[O-] (configuration not stated) | 22 | 22% | -21.8% | 16 | 12% | -13.3% | 25 | 19% | -13.5% | 23% | 41% | -7.3% | 9 | 5% | -17.6% | 24 | 27% | -17.1%
6 | CCOC(=O)C1(Br)CCN(S(=O)(=O)c2ccc(C)cc2)c2ccccc2C1=O (configuration not stated) | 1 | 90% (active) | 96.5% (active) | 10 | 97% (active) | 98% (active) | -7 | 96% (active) | 97.8% (active) | -6% | 66% | 95.2% (active) | -3 | 95% (active) | 97.5% (active) | 18 | 97% (active) | 98.4% (active)
7 | CCCCCOC(=O)C(C)SC#N (configuration not stated) | 12 | 45% | 42.2% | -13 | 54% | 47.9% | 4 | 80% (active) | 66.7% | 6% | 29% | 92.3% (active) | 9 | 52% | 54.9% | 19 | 44% | 73.8% (active)
8 | CC[C@@H](C(=O)[C@@H](C)[C@@H](O)[C@H](C)CCc1ccc(C)c(O)c1C(=O)O)[C@H]1O[C@](CC)([C@H]2CC[C@](O)(CC)[C@H](C)O2)C[C@@H]1C | 36 | 97% (active) | 89.7% (active) | 48 | 98% (active) | 92% (active) | 38 | 98% (active) | 91% (active) | 71% (active) | 99% (active) | 87.8% (active) | 65 | 98% (active) | 88.9% (active) | 35 | 98% (active) | 89.3% (active)
9 | CC(C)c1cc(C(=O)[O-])c(O)c(C(C)C)c1.CC(C)c1cc(C(=O)[O-])c(O)c(C(C)C)c1.CC(C)c1cc(C(=O)[O-])c(O)c(C(C)C)c1.CC(C)c1cc(C(=O)[O-])c(O)c(C(C)C)c1.CC(C)c1cc(C(=O)[O-])c(O)c(C(C)C)c1.CC(C)c1cc(C(=O)[O-])c(O)c(C(C)C)c1.[Cu+2].[Mn+2].[Mn+2] | 40 | 63% | 43.5% | 38 | 57% | 50.5% | 31 | 70% (active) | 44.5% | 34% | 53% | 50.7% | 37 | 66% | 55% | 39 | 66% | 82.1% (active)
